According to PubChem BioAssay (NCATS):
Inconclusive results are not listed. Calls of active or inactive are those of the source. Calls follow the shape of the full dose curve; tested in HEK293 reporter line.

Test: qHTS for Inhibitors of the Functional Ribonucleoprotein Complex (vRNP) of Lassa (LASV) Arenavirus: Viability assay - alamar blue signal for LASV Primary Screen (AID 1347083); also: nearly all actives have a fitted effect of over 80% in size
Settings: cell viability, alamar blue fluorescence (LASV minigenome counter-screen); series mostly up to 57.5 µM; activity change, negative = reduced viability: at the top concentration
% is scaled to controls: 0 for no effect and ±100 for the full control effect.

| SMILES | Potency | activity change, negative = reduced viability |
| --- | --- | --- |
| OC1C(O)C(O)C(O)C(O)C1O (centres undefined) | inactive |  |
| C[C@@]12CCC[C@H]1[C@@H]1CC[C@H]3C[C@@H](O)CC[C@]3(C)[C@H]1CC2 |  | 15.4% (inactive) |
| CCOC(=O)C(C#N)=C(c1ccccc1)c1ccccc1 |  | -1.88% (inactive) |
| CCOC(=O)c1c(N)sc2c1CCN(Cc1ccccc1)C2 |  | -1.09% (inactive) |
| Cc1cc(C(C)(C)C)cc(C)c1CC1=NCCN1 | inactive |  |
| CCN(CC)CCOC(=O)C(c1ccccc1)c1ccccc1 |  | 15.1% (inactive) |
| Cc1cn([C@H]2C[C@H](F)[C@@H](CO)O2)c(=O)[nH]c1=O |  | 6.59% (inactive) |
| CCOC(=O)[C@H](CCc1ccccc1)N[C@H]1CS[C@H](c2cccs2)CN(CC(=O)O)C1=O |  | 1.67% (inactive) |
| OC(C#CCN1CCCC1)(c1ccccc1)c1ccccc1 |  | 0.766% (inactive) |
| CCC(=O)c1ccc(O)cc1 |  | -0.961% (inactive) |
| CN1Cc2c(N)cccc2C(c2ccccc2)C1 (centres undefined) | inactive |  |
| Nc1ccc(C(=O)N2CC3CC(CN(Cc4ccccc4)C3)C2)cc1 |  | 4.31% (inactive) |
| Cc1ccc(Cl)c(OCC(O)CNC(C)(C)C)c1 (centres undefined) |  | -7.7% (inactive) |
| CCCCOC(=O)CCCCCCCCC(=O)OCCCC |  | 11.5% (inactive) |
| N#Cc1cc(NC(=O)C(=O)O)c(Cl)c(NC(=O)C(=O)O)c1 |  | 17% (inactive) |
| C/C(=C(\CCOP(=O)(O)O)SC(=O)c1ccccc1)N(C=O)Cc1cnc(C)nc1N |  | 7.22% [at 5.82 µM] (inactive) |
| Cc1cccc(Nc2cc(Cl)nc(SCC(=O)O)n2)c1C |  | 2.61% (inactive) |
| O=C1c2cccc(O)c2C(=O)c2c(O)cccc21 |  | -3.88% (inactive) |
| C=C1C[C@H]2[C@@H]3C=C(C)C4=CC(=O)CC[C@]4(C)[C@H]3CC[C@]2(C)[C@@]1(OC(C)=O)C(C)=O |  | 2.04% (inactive) |
